Source: PubChem
Sampled rows, rich in hits. Any-hit rate of the full collection: about 9%.
ALDH1A1 block: inhibitors of human aldehyde dehydrogenase 1A1; AID 1030; Purified ALDH1A1, NADH fluorescence, propionaldehyde substrate; P00352; Potency, µM (highest dose often 75.3 µM), without a hit: at the top dose activity, negative = inhibition, hits mostly inhibitors; 220,000 tested, 7.3% active; active = well fitted inhibition curve with a large enough effect, not every such curve was filed as active; inconclusive = small, poorly fitted or top-dose-only effect, or another doubt; inactive = no such curve, though single readings can be large or run the other way;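 note: plate controls were no enzyme wells and a reference inhibitor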
Target sequence (P00352 whole entry, looked up): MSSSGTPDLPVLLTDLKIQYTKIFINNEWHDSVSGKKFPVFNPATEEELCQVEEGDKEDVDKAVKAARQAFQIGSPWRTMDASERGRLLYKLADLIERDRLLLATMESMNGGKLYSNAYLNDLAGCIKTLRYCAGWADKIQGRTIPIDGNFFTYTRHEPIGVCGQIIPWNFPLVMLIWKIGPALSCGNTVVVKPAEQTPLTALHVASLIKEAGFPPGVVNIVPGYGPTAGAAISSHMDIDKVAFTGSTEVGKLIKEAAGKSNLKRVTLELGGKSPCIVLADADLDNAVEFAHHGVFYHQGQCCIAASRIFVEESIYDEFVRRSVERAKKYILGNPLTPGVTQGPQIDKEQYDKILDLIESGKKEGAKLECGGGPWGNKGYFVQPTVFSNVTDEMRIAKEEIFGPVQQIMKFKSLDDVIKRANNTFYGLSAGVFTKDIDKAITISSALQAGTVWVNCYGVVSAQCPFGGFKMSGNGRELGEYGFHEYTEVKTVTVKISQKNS
Luc counter: Kinase-Glo luciferase inhibition (counter-screen); Q27757; AID 1379; Kinase-Glo luciferase, ATP luminescence, 8 min; Potency, µM (doses to about 38.3 µM), for the others: at the highest dose activity change, negative = inhibition, usual class: inhibitors; 200,000 tested, 0.28% active; note: % is set by controls: 0 for no effect and ±100 for the full control effect; nearly all actives have a fitted effect of over 60% in size
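Recombinant Kinase-Glo luciferase, 10 uM ATP (linear range), luciferin; imidazole pH 7.2 / KCl / MgCl2 / Tween / BSA buffer; 8 min RT; luminescence.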
HPGD block: HPGD (human) dehydrogenase inhibition; 150,000 tested, 4.3% active; purified HPGD, NADH fluorescence kinetic, PGE2 substrate; Potency, µM, inactives show at the top dose activity change, negative = inhibition, hits mostly inhibitors; P15428; AID 894; active = well fitted inhibition curve with a large enough effect, not every such curve was filed as active; inconclusive = small, poorly fitted or top-dose-only effect, or another doubt; inactive = no such curve, though single readings can be large or run the other way; note: % is set by controls: 0 for no effect and ±100 for the full control effect
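NADH formation kinetics: reaction with 30 uM PGE2 and 1 mM NAD+ (final), 20 nM enzyme, Tris-HCl pH 8 with Tween 20, after 15 min compound preincubation at room temperature. Fluorescence change, last versus first of five reads.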
HTT aggregate: reduces HttQ103-GFP aggregates in PC12 cells. 220,000 tested, 1.1% active. Potency, µM (titrated, usually from 46.1 µM), for the others: top-dose activity change, negative = inhibition, actives largely listed as inhibitors. PC12 HttQ103-GFP aggregates, Acumen cytometry, 40 h; note: % is set by controls: 0 for no effect and ±100 for the full control effect; nearly all actives have a fitted effect of over 60% in size
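Aggregate formation scored by laser-scanning cytometer (488 excitation, 500–530 emission) in lysed PC12 cells expressing Q103-GFP after 100 nM tebufenozide induction; library tested in dose series, with ATPLite reagent added in the multiplex.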
HTT cytoprotect: protects HTT-Q103 PC12 cells, measured by ATP; AID 1471; 230,000 tested, 0.14% active; Potency, µM (highest dose often 56.4 µM), without a hit: cytoprotection (ATP increase), usual class: activators; PC12 HTT-Q103 induced, cytoprotection, ATP luminescence, 40 h; note: % of control where 0% means no effect; nearly all actives have a fitted effect of over 45% in size
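Cells were plated at 1500 per well in phenol red-free DMEM with 5% equine and 5% calf serum. Tebufenozide (100 nM final) and compounds were added, then ATPlite reagent, and luminescence was read.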
Lamin A splicing: changes lamin A minigene splicing in HeLa cells; HeLa LMNA splicing GFP/RFP minigene ratio, 48 h; Potency, µM (titrated, usually from 46.1 µM), for inactives: at the highest dose ratio change, negative = inhibition, most hits filed as inhibitors; 200,000 tested, 0.01% active; AID 1487; active = well fitted inhibition curve with a large enough effect in the signal ratio, with a control signal flat, not every such curve was filed as active; inconclusive = small, poorly fitted or top-dose-only effect, or effect the other way, or a change in a side signal; the % refers to the signal ratio; note: % is set by controls: 0 for no effect and ±100 for the full control effect
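Read-out is the ratio of GFP to DsRed2 object intensity, acquired by 488 nm laser-scanning cytometry on HeLa lamin A-EGFP minigene reporter cells. Compound incubation 48 hrs at 37 °C in Opti-MEM with 2% FBS; DMSO 0.5% final.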
Active calls of the source: *; ? = inconclusive; · = no result given; ! = not active in a repeat; [ ] = dose if it differs, or a comment. Unless noted, calls come from the whole dose curve; as a rule, active = well fitted curve in the direction sought with a large enough effect; inconclusive = small, poorly fitted or top-dose-only effect, or another doubt; inactive = no such curve, though single readings can be large; an effect the other way counts as inactive or inconclusive. Potency is the fitted concentration of half-maximal effect.

SMILES	ALDH1A1 block	Luc counter	HPGD block	HTT aggregate	HTT cytoprotect	Lamin A splicing
Nc1c(C(=O)OCc2ccccc2)c2nc3ccccc3nc2n1Cc1cccs1	?	0.4%	?	-28.5%	9.3%	23.3%
O=C1NC(=O)C(=CN2CCc3ccccc32)C(=O)N1	11.2µM*	-0.6%	-19.8%	1.6%	-1.0%[10 µM]	-21.8%
COc1cc(C=C(C#N)C#N)cc(O)c1O	31.6µM*	-6.2%	31.6µM*	·	11.2%[1.9 µM]	?
CCC(C)n1c(O)c(/C=N/Nc2ccccc2)c(=O)[nH]c1=S (stereo not drawn)	3.55µM*	-1.7%	-23.2%	-8.0%	8.0%[10 µM]	?
N#CSCC(=O)N1c2ccccc2CCc2ccccc21	0.794µM*	1.7%	17.8µM*	?	19.7%[10 µM]	?
COC(=O)NC(=S)Nc1ccccc1NC(=S)NC(=O)OC	10µM*	-0.5%	-14.7%	·	-50.5%	?
O=C1c2ccccc2C(=O)N1Cc1nc2ccccc2c(=O)n1-c1ccccn1	1.6%	-0.1%	-7.4%	-6.0%	0.9%	7.4%
N#C/C(=C\c1cccc(O)c1)C(=O)O	-8.6%	3.0%	-29.6%	·	·	2.2%
CCn1c(O)c(/C=N/NC(=O)c2ccncc2)c(=O)[nH]c1=S	?	-0.8%	?	-17.2%	-22.1%[10 µM]	-2.2%
CCNC(=O)O/N=C(\C)c1sc(-c2ccccc2)nc1C	?	-13.9%	?	1.0%	-35.4%	-9.6%
Cc1ccc(-n2c(O)c(/C=C3/C(c4ccccc4)=Nc4ccccc43)c(=O)[nH]c2=O)cc1	25.1µM*	·	·	11.2µM*	-53.4%[10 µM]	?
c1ccc(CC(NCc2ccco2)c2ccccc2)cc1 (stereo not drawn)	-4.6%	-2.4%	·	-4.5%	-12.7%	7.4%[9.22 µM]
CCN1C(=O)C(=Cc2cc(C)n(C3CC3)c2C)C(=O)N(CC)C1=S	10µM*	-2.9%	-19.0%	?	-7.8%[10 µM]	-7.9%
CCOC(=O)c1cc(C)sc1/N=C/C1C(=O)NC(=S)NC1=O	7.08µM*	2.4%	·	14.6%	-23.5%	-16.2%[46 µM]
C[C@]12CCC(=O)C=C1CC[C@@H]1[C@@H]2C(=O)C[C@]2(C)C(=O)CC[C@@H]12	1.8%	2.0%	-2.5%	-1.7%	·	?
O=c1[nH]c(=S)n(C2CC2)c(O)c1/C=N/Nc1cccc2ccccc12	2.51µM*	·	·	2.1%	-21.0%[10 µM]	-9.8%
Cc1c(C=O)c2ccccc2n1Cc1cccc(F)c1	-12.0%	0.4%	-11.4%	-0.3%	-7.0%[0.074 µM]	-2.4%
N#CC(C#N)=Cc1ccc(-c2ccccc2)o1	?	1.0%	-14.1%	25.2%	?	?
C[C@@]12CCC[C@](C)(C(=O)O)[C@@H]1CCc1ccc(O)cc12	·	·	·	·	-5.7%	·
CC1(C)OC1COc1c2occc2cc2ccc(=O)oc12 (stereo not drawn)	-13.7%	-0.2%	-11.4%	-2.7%	·	-12.3%
COc1ccc(N2C(=O)NC(=O)/C(=C/c3ccc4c(c3)Cc3ccccc3-4)C2=O)cc1	?	0.1%	·	-6.2%	-12.4%	·
Cc1csc(NC(=O)C2CCCN(S(=O)(=O)c3ccc4c(c3)oc(=O)n4C)C2)n1 (stereo not drawn)	-14.7%	1.5%	8.91µM*	6.0%	-1.3%	?
Cc1ccc(-n2nc(C)c3c2OC(N)=C(C#N)C3c2cccs2)cc1 (stereo not drawn)	12.6µM*	-1.2%	-12.8%	17.1%	-2.4%[10 µM]	-2.5%
CC(C)[C@@]1(NC(=O)[C@@H]2C[C@H]3c4cccc5[nH]cc(c45)C[C@@H]3N(C)C2)O[C@]2(O)[C@H]3CCCN3C(=O)[C@H](Cc3ccccc3)N2C1=O	3.3%[20.9 µM]	0.8%[17.1 µM]	-4.4%	·	21.7%[17.1 µM]	-16.2%
CC(C)C(CCN1C(=O)c2ccccc2C1=O)c1ccco1 (stereo not drawn)	22.4µM*	2.2%	-15.9%	-6.7%[1.84 µM]	-6.9%	1.9%
SMILES	ALDH1A1 block	Luc counter	HPGD block	HTT aggregate	HTT cytoprotect	Lamin A splicing
Cc1cccc(-n2c(-c3ccco3)nc3ccccc3c2=O)n1	-11.3%	1.8%	-3.9%	0.4%	-7.1%	-11.8%
O=C(c1cn(Cc2ccccc2)c2ccccc12)N1CCCCC1	-5.8%	-1.8%	·	6.2%	-18.9%	·
Cc1cccc(N=Cc2c(O)n(-c3ccccc3C)c(=O)[nH]c2=O)c1	25.1µM*	-5.1%	?	16.6%	-2.2%[10 µM]	0.0%
Cc1cccn2c(NCC3CCCO3)c(C(C)C)nc12 (stereo not drawn)	?	0.2%	?	-4.2%	9.3%	0.4%
C=CCn1c(O)c(C=NC2CCN(Cc3ccccc3)CC2)c(=O)[nH]c1=O	·	·	·	3.5%[9.22 µM]	-0.1%[10 µM]	·
CN(C)/C=c1\sc2c(C#N)cc(C(=O)c3ccc(Br)cc3)n2c1=O	2µM*	0.0%	-11.7%	-11.1%	-17.1%[10 µM]	3.8%
